Assay outcomes: PubChem, The Scripps Research Institute Molecular Screening Center
Only some compounds are listed: those with a hit (about 5.7% of all), similar ones and a draw of the others.
AHR activator: AHR activators, primary screen, cell-based, luminescence, luciferase reporter, human; activation, % at 5 µM; 320,000 tested, 2.5% active; Aryl hydrocarbon receptor (Homo sapiens), P35869; AHR-responsive luciferase reporter cells; in the data active means activation above about 47%;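 further: 0% = vehicle wells and 100% = reference agonist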
ssDAF12 agonist: S. stercoralis DAF-12 nuclear receptor activators, primary screen, cell-based, luminescence, HEK293, GRIP1 co-expression, lit1-tk-luc | 370,000 tested, 1% active | Nuclear hormone receptor DAF-12 (Strongyloides stercoralis) | activation, % at 6.8 µM | HEK293 ssDAF-12/GRIP1 lit1-tk-luc reporter; % of 3 µM dafachronic acid response;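 active means activation above the mean over all tested compounds plus 3 SD, cut at about 0.9% in these data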;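 further: 0% = DMSO-only wells and 100% = 3 µM delta7-dafachronic acid wells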
DAX1 inh-1: DAX1 (NR0B1) inhibitors, primary screen, cell-based, HEK293, Gal4-DAX1, luciferase luminescence. HEK293 Gal4-DAX1 luciferase reporter. inhibition, % at 6.75 µM. Nuclear receptor subfamily 0 group B member 1 (Homo sapiens), P51843. 340,000 tested, 0.99% active;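 active means inhibition above the mean over all tested compounds plus 3 SD, cut at about 4.2% in these data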;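 further: 0% = DAX1-transfected cells with DMSO and 100% = empty-vector control cells with DMSO; inhibition shows as a rise in luminescence from relieved DAX1 repression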
Target sequence (P51843 207-470 limits assumed): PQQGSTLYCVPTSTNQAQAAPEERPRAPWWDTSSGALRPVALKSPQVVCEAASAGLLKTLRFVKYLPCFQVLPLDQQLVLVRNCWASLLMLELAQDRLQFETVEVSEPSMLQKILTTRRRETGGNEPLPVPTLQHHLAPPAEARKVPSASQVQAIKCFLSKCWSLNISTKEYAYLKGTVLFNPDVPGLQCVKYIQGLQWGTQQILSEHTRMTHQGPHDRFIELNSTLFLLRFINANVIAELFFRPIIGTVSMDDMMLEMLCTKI
hcDAF-12 act: H. contortus DAF-12 nuclear receptor activators, primary screen, cell-based, luminescence, HEK293, lit1-tk-luc reporter; HEK293 hcDAF-12 lit1-tk-luc reporter; 0% DMSO, 100% Δ7-dafachronic acid; activation, % at 6.8 µM; 370,000 tested, 1.4% active; AID 652067, 2013;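 active means activation above the mean of all tested compounds plus 3 SD, cut at about 5.5% in these data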;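 further: 100% = response to 3 µM Δ7-dafachronic acid high control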
DAX1 inh-2: DAX1 (NR0B1) inhibitors on StAR promoter, primary screen, cell-based, luminescence, SF-1 (NR5A1), full-length DAX-1; AID 652010, 2013; HEK293T StAR-luciferase reporter, SF-1/DAX-1 repression relief; 370,000 tested, 1.1% active; inhibition, % at 6.8 µM;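 active means inhibition above the mean over all tested compounds plus 3 SD, cut at about 3.6% in these data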;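 further: 0% = DAX-1 cells with DMSO and 100% = cells lacking DAX-1 with DMSO; higher inhibition means more luminescence from relief of DAX-1 repression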
hgDAF12 agonist: H. glycines DAF-12 receptor agonists, primary screen, cell-based, luminescence, HEK293, GAL4 fusion, UAS-luciferase. HEK293 GAL4-hgDAF12 UAS-luciferase reporter, agonist luminescence; normalized to butyrate control. activation, % at 6.8 µM. 370,000 tested, 1.8% active. AID 687014, 2013. Nuclear hormone receptor DAF-12 (Heterodera glycines), GAL4 fusion;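 active means activation above a cutoff set at the mean of all screened compounds plus 3 SD, cut at about 10% in these data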;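 further: 0% = DMSO wells and 100% = sodium butyrate wells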
* marks the source's active call; other numbers are inactive results; / = no result given.

SMILES	AHR activator	ssDAF12 agonist	DAX1 inh-1	hcDAF-12 act	DAX1 inh-2	hgDAF12 agonist
COC(=O)c1ccc(CSc2ccccc2NC(=S)Nc2cccc(C(F)(F)F)c2)o1	/	-1	2	1	1	3
Cc1cccc(OCC(=O)NC(C)C(=O)N/N=C/c2c(OCc3ccccc3)ccc3ccccc23)c1 (stereo not drawn)	88*	/	-1	/	/	/
c1ccc2c(c1)oc1c(NCCCN3CCOCC3)ncnc12	6	-1	0	0	0	0
CS(=O)(=O)N(CC(=O)N1CCOCC1)c1ccc(Cl)cc1	6	0	0	6.0*	0	0
COc1cc2c(cc1NC(=O)COC(=O)CNC(=O)c1ccccc1)oc1ccccc12	46	-1	2	3	2	7
COc1cccc(/C=N/Nc2ncnc3scc(-c4ccccc4)c23)c1OC	53*	-2	1	1	-1	-2
COc1ccc(OCc2cc(C(=O)N(C)Cc3cc(C4CC4)n[nH]3)no2)c(Cl)c1	9	-1	1	4	4.2*	8
CSc1nnc(N2C(=O)C(O)=C(C(=O)c3ccc(C)o3)C2c2ccc(C)cc2)s1 (stereo not drawn)	9	0	2	5	2	11*
CC(=O)C1=C(C)N(Cc2ccc(Cl)cc2)C(=S)NC1c1cccc(Br)c1 (stereo not drawn)	/	-1	/	1	-1	-3
O=C(CN1CCc2ccccc2C1)Nc1ccc(F)cc1	/	-1	4.2*	-1	0	1
Cc1cc(NS(=O)(=O)c2ccc(NC(=O)/C=C/c3ccc(C)o3)cc2)nc(C)n1	2	-2	4.6*	0	0	-4
CCOc1ccc(NC(=O)CN2CCN(c3ccc(F)cc3)CC2)cc1S(=O)(=O)N1CCCC1	/	1.0*	1	0	0	-1
COc1ccc(-c2nsc3c(N4CCN(C(=O)c5ccco5)CC4)ncnc23)cc1	16	-1	0	0	1	1
Cc1csc(NC(=O)c2ccc[nH]c2=O)n1	2	-1	1	1	2	11*
N#Cc1ccc(C(=O)Nc2nnc(-c3ccco3)o2)cc1	1	-2	0	0	0	7
N#Cc1[nH]nc2nc[nH]c(=O)c12	/	-2	/	0	1	-3
O=C(NNC(=S)Nc1ccccc1)c1cccc(Br)c1	32	0	1	3	3	3
Nc1nc(NCC2CCCO2)nc(Nc2ccc(Cl)cc2)c1[N+](=O)[O-] (stereo not drawn)	68*	0	0	1	-1	-2
O=C(COn1nnc2ccc(C(F)(F)F)cc21)Nc1c(Cl)cccc1Cl	9	15*	-2	0	1	-2
CSc1nnc(N2C(=O)C(O)=C(C(=O)c3ccco3)C2c2ccccc2)s1 (stereo not drawn)	-1	0	1	2	0	7
COc1ccc(C(=O)c2c(O)cc(-c3ccc(OC)cc3)oc2=O)cc1	7	-1	1	-3	-1	2
COc1ccc(C(=O)/C=C/c2ccc3c(c2)OCCO3)cc1	2	0	4	0	0	2
COC(=O)c1sccc1NC(=O)c1csc(C)c1	18	1.0*	0	3	-1	1
CCc1ccccc1N1CC(C(=O)Nc2nccs2)CC1=O (stereo not drawn)	-1	-1	0	-1	-1	-1
N#CCOc1ccccc1/C=C/c1nc2ccccc2c(=O)[nH]1	62*	-1	0	0	1	5
SMILES	AHR activator	ssDAF12 agonist	DAX1 inh-1	hcDAF-12 act	DAX1 inh-2	hgDAF12 agonist
O=C(O)CCC(=O)NN1C(=O)c2ccccc2NC1c1ccc(F)cc1 (stereo not drawn)	-1	0	1	-1	0	0
C=C(C)Cn1cnc2c(oc3nc4c(cc32)CCCC4)c1=O	-3	0	6.6*	2	1	7
NC(=O)N1N=C2/C(=C/c3ccccc3)CCCC2C1c1ccccc1 (stereo not drawn)	59*	-1	-1	1	-1	0
Cn1c(=O)c2[nH]c(COc3ccc(C(C)(C)C)cc3)nc2n(C)c1=O	-3	/	-4	/	/	/
CCOC(=O)c1c(C)[nH]c(C)c1C(=O)CSc1nc2ccccc2n1CC	29	-2	-2	-4	-1	-3
FC(F)(F)c1cccc(OCc2noc(-c3ccsc3)n2)c1	-2	-1	5.5*	-1	0	1
Cc1ccc(-c2c(C#N)c(N)n3c(nc4ccccc43)c2C#N)cc1	49*	-1	-2	-2	0	-2
COc1ccc(S(=O)(=O)CCC(=O)N2CCN(c3ccccc3F)CC2)cc1	4	-1	0	-1	-1	-3
CC(C)NC(=O)c1ccc2sc([C@H]3C[C@H](O)[C@@H](CO)O3)nc2c1	/	0	/	1	1	5
CCc1cc2c(Nc3ccc(O)cc3)nc(C)nc2s1	79*	-1	-1	1	-1	-4
Cc1ccc(S(=O)(=O)N/N=C/c2c[nH]c3ccccc23)cc1	12	0.9*	-1	1	-1	1
COCCOc1cc2ncnc(N3CCC(C(=O)O)CC3)c2cc1OCCOC	-1	-2	0	-1	1	-1
Cc1cccc(N=c2c([N+](=O)[O-])nn(-c3ccc(Cl)cc3)n2O)c1	62*	-2	-1	0	0	2
CCOC(=O)c1cc(C#N)c(SCc2ccc(C#N)cc2)nc1C	17	1.1*	0	3	0	0
Nc1ncnc2c1ncn2[C@@H]1O[C@H](CNCc2ccccc2OCc2ccc(Cl)cc2Cl)[C@@H](O)[C@H]1O	1	-1	-1	-1	1	2
COc1ccc(Cl)cc1NC(=O)C/C(C)=N/NC(=O)c1ccccc1[N+](=O)[O-]	21	-1	-1	1	0	3
CCCn1c(NC(=O)c2ccc(C)cc2)nc2ccccc21	49*	-1	0	-1	0	4
COc1ccc(C(=O)C2CCCN(C3Cc4ccccc4C3)C2)c(OC)c1 (stereo not drawn)	1	0.9*	0	1	2	0
CC(C)C[C@@H]1NC(=O)[C@@H]2CSCCS(=O)(=O)N2C1=O	/	0	/	-2	0	-1
